Screening results: PubChem BioAssay, National Center for Advancing Translational Sciences (NCATS)
D1 ag = human D1 receptor agonism; HEK293 T-REx D1 cells, calcium flux, agonist mode; P21728; activation, % at 2 µM; hit rate 1% among 360,000; AID 504660; also: 0% is about no effect
Target sequence (P21728 whole entry, looked up): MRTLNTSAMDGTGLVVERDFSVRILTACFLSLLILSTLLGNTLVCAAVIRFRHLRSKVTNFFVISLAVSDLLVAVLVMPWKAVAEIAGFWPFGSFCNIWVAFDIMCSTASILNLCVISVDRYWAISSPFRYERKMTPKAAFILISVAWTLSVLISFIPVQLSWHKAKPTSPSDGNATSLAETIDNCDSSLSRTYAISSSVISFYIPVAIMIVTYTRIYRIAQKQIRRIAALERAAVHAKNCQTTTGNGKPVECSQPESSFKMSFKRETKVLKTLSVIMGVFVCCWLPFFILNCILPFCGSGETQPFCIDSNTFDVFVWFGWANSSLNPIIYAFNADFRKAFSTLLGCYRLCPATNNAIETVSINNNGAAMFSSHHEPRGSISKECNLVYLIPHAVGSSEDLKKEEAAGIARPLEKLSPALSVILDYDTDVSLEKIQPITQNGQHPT
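Tetracycline-induced HEK293 TREx D1 cells, force-coupled to calcium signalling, were dye-loaded with a no-wash calcium kit. Compound was pin-added after a 10 s baseline. Fluorescence was read kinetically at 1 cycle/s for 180 s, with calcium rises flagged as agonism.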
TRHR enhancer = TRH receptor (human) allosteric enhancement. TRHR cells, fluo-8 calcium fluorescence, EC20 TRH enhancement. hit rate 0.66% among 360,000. AID 493056. enhancement, % at 2 µM. P34981; in the data active = enhancement above about 30%; also: 0% is about no effect
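TRHR-expressing cells loaded with fluo-8 calcium dye were read kinetically (ex 480/em 530) during compound addition, then stimulated with an EC20 of TRH (10 nM final). Enhancement of the Gq-mediated intracellular calcium response was scored.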
TRHR ag = activates the human TRH receptor; TRHR cells, calcium flux fluo-8, FDSS agonist mode; activation, % at 2 µM; hit rate 0.18% among 360,000; also: 0% is about no effect
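Steps: seed TRHR cells overnight; add fluo-8 no-wash Ca dye, RT 30 min–1.5 h; record 10 s baseline; pin-transfer compounds; monitor fluorescence 1 cycle/s for the agonist window. Calcium increases flag candidate agonists.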
D1 PAM = potentiators of human D1 dopamine receptor; P21728; HEK293 TREx D1 cells, calcium flux, dopamine EC20 potentiation; potentiation, % at 10 µM; hit rate 0.036% among 360,000; in the data active = potentiation above about 30%; also: 0% is about no effect
D1 antag = antagonists of human D1 dopamine receptor; HEK293 TREx D1 cells, calcium flux, dopamine EC80; hits give low values; activity change, negative = inhibition, % at 10 µM; hit rate 3.2% among 360,000; AID 504652; in the data active = activity change below about -30%; also: % is scaled to controls: 0 for no effect and ±100 for the full control effect
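Inducible Hek293 Trex D1 cells (tetracycline, overnight, 30 C). Calcium dye 30–90 min RT. Antagonist mode: EC80 dopamine added after 180 s compound read.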
Starred values were filed as active, the others as inactive; . = no result given. The list is not random: actives were taken first. Their share in the collection is about 4.6%. Rule as the data show it, unless noted: active = activation above about 30%; inactive = the rest.

SMILES	D1 ag	TRHR enhancer	TRHR ag	D1 PAM	D1 antag
Cc1cc(N2CCCC2)ccc1/C=C1/C(=O)N(C)C(=S)N1C	35.8*	-6.9	10.8	-4.1	4.1
CCn1c(CNC(=O)c2ccc(OC)cc2)nnc1SCC(=O)Nc1ccc(C)cc1	1.6	-1.9	0.7	0.9	8.7
CC(=O)c1ccc(N2CCN(C(=O)c3cc4cc5cc(C)ccc5nc4s3)CC2)cc1	0.5	49.1*	0.6	1.2	-9.2
COc1ccccc1-c1nc(CNC(=O)NC2CCCCC2)c(C)o1	1.9	-1.4	-0.9	-0.6	-18.0
COc1ccc2c(c1)[nH]c1c(=O)n(CCCN3CCOCC3)cnc12	0.7	0.2	0.1	-5.7	-30.8*
CCCN1CCC(=O)N([C@H](CN=[N+]=[N-])Cc2ccccc2)CC1	0.5	-3.6	-0.1	-7.3	8.0
CCOc1ccc(OCCOC(=O)CN(C)S(=O)(=O)c2ccc(NC(C)=O)cc2)cc1	10.0	-1.8	-0.1	-4.2	-3.2
Cn1c(=O)cc(OCC(=O)NCCCN2CCN(c3ccccc3F)CC2)c2ccccc21	-0.1	4.1	-0.3	-7.9	-13.0
COc1ccc(C(=O)N2CCC(c3c[nH]c4ccccc34)(c3c[nH]c4ccccc34)CC2)cc1	1.3	24.0	0.4	1.9	10.6
Cc1cc(N2Cc3ccccc3C2)ccc1C=O	5.1	6.3	-0.6	-2.5	-6.5
O=C(CCN1C(=O)CSc2ccccc21)Nc1cccc(C(F)(F)F)c1	-1.1	0.7	-0.4	-1.4	-14.6
COC(c1ccccc1)(c1ccccc1)C(Oc1nccc(C)n1)C(=O)O (configuration not stated)	-0.7	31.0*	0.3	0.7	3.6
C=Cc1ccc(CN2C(=O)N(c3cccc(Cl)c3)S(=O)(=O)c3ccccc32)cc1	3.1	-0.2	0.9	-3.8	-92.0*
CN(C)CCN(Cc1ccco1)C(=O)c1oc2ccccc2c1NC(=O)c1cccc(F)c1	66.2*	6.5	-1.1	3.6	-16.1
COc1ccc(N2CC(C(=O)N/N=C/c3cc([N+](=O)[O-])ccc3O)CC2=O)cc1 (configuration not stated)	-0.7	38.7*	-0.2	1.1	-2.2
N#C/C(=C\c1c[nH]c2ccccc12)C(=O)Nc1ncc(Cc2ccc(Cl)cc2Cl)s1	34.7*	20.8	-0.9	-6.3	5.2
COc1ccc2nc3sc(C(=O)N4CCN(c5ccccc5)CC4)cc3cc2c1	0.8	9.6	0.1	-1.3	-59.1*
CCN1CCN(c2ccc(NC(=O)c3ccc(Br)o3)cc2)CC1	3.1	32.8*	0.0	-7.2	12.1
COc1ccccc1NC(=O)c1sc2nc(C)c(C(=O)Nc3ccc(C)cc3C)c(-c3ccco3)c2c1N	24.7	3.0	7.4	1.9	-8.8
O=C(COC(=O)C1C2CC3OC(=O)C1C3C2)Nc1ccc(Br)cc1 (configuration not stated)	32.6*	-3.3	-1.9	.	7.5
COc1ccc(Nc2ncnc3c2cnn3-c2ccc(C)cc2)cc1Cl	-0.6	5.9	0.9	-3.9	-64.7*
CCOC(=O)CNC(=O)N1CCCN(S(=O)(=O)c2ccc3c(ccn3CC)c2)CC1	0.5	-0.5	0.0	1.9	0.9
CCOc1ccccc1NC(=O)C(OC(=O)C1CC1)c1ccccc1 (configuration not stated)	30.4*	2.3	-0.4	-2.2	-18.2
CCn1ccnc1CN1CCN(CC=C(C)C)C(CCO)C1 (configuration not stated)	0.3	31.3*	0.0	-3.5	-10.2
CC1CC(C)(C)Nc2ccc(N=O)cc21 (configuration not stated)	2.5	11.3	-1.1	-4.3	-45.4*
SMILES	D1 ag	TRHR enhancer	TRHR ag	D1 PAM	D1 antag
Cc1ccc(NC(=S)N/N=C2/CCCCc3ccccc32)cc1	0.8	-3.0	-0.5	-1.2	-6.0
O=C(CCCN1C(=O)S/C(=C/c2ccccc2)C1=S)Nc1ccc(C(=O)O)cc1	4.4	-0.7	-0.3	-2.4	-39.8*
Cc1ccc(-n2ncc3c(NCCCc4ccccc4)ncnc32)cc1C	3.0	-0.1	0.4	-2.4	-17.0
O=C1C=CC(=O)N1c1cccc(-c2ccccc2)c1	5.1	-1.0	2.5	-10.2	-42.6*
Cc1ccc(S(=O)(=O)N2CCC(C(N)=O)CC2)cc1[N+](=O)[O-]	-2.7	-2.9	0.4	-1.2	-39.1*
CN(C)Cc1cc2ccccc2c2c1COC2	5.1	-0.9	0.2	-1.4	0.9
COc1cc(/C=C2\CC/C(=C\c3cc(OC)c(OC)c(OC)c3)C2=O)cc(OC)c1OC	1.9	0.3	-0.1	-3.4	2.3
CCN(CC)CCNC(=O)c1ccc(NC(=O)c2cc(S(=O)(=O)N3CCCCC3)ccc2C)cc1	0.2	-7.3	0.3	0.0	-37.1*
COc1ccc(NC(=O)CN2C(=O)CSc3ccc(S(=O)(=O)N(C)C)cc32)cc1Cl	2.0	7.9	-0.1	-2.9	-14.8
COc1ccc(C2/C=C\CN(C(=O)C3CC3)[C@H](Cc3ccccc3)C(=O)N2Cc2ccc(F)cc2)cc1 (some centres not stated)	2.3	-5.0	-0.1	-5.6	-15.4
Cc1ccc(NC(=O)CC2SC(=NCC3CCCO3)NC2=O)cc1Cl (configuration not stated)	-1.2	-7.2	-0.2	-10.2	-1.2
O=C(Oc1cc(=O)oc2c1c(=O)n1c3c(cccc23)CC1)c1ccc(F)cc1	-0.6	-2.7	0.5	-3.1	-44.6*
O=C(O)CN1C(=O)/C(=C/c2ccc(N3CCCCC3)o2)SC1=S	6.8	-2.4	0.3	8.0	-14.2
CC(C)N1C(=O)CCC1C(=O)N1CCN(c2ccc(F)cc2)CC1 (configuration not stated)	1.9	7.2	0.6	2.0	-8.3
Cc1ccc(Cn2c(CCNC(=O)c3cccc(C)c3)nc3ccccc32)cc1	16.4	-12.6	-3.0	2.2	-10.5
COc1cc(/C=C2\SC(=Nc3ccc(O)cc3)NC2=O)cc(OC)c1O	16.7	2.7	44.2*	-2.0	-6.8
CCN(CC)CCNC(=O)c1ccc(NC(=O)c2cccc(S(=O)(=O)Nc3ccc(C)cc3)c2)cc1	1.2	-0.2	0.1	-18.6	-77.0*
O=[N+]([O-])c1cc(-c2ccc(/C=N/n3cnnc3)o2)ccc1Cl	0.5	-3.8	0.3	-4.3	-6.0
O=C1CN(S(=O)(=O)c2cc(C(F)(F)F)ccc2Cl)CCN1	0.6	5.9	-0.4	2.8	-0.9
O=C(c1cc(-c2ccc(Cl)cc2)n[nH]1)N1CCc2ccccc2C1	1.7	6.6	0.6	-4.8	3.3
COc1ccccc1C(=O)NC(=S)Nc1ccc(Cc2ccncc2)cc1	18.7	-6.4	2.6	39.0*	48.3
CCSc1ncc(/C=N/Nc2ccc([N+](=O)[O-])cc2)n1C	37.2*	3.7	23.4	-4.4	-4.7
CCC(=O)/C=C1/Sc2ccccc2N1CC	0.8	5.4	-0.3	-6.5	-3.0
